Test results taken from PubChem BioAssay (Tox21).
Results filed as inconclusive are left out. The source made the active and inactive calls. Unless noted, calls follow the shape of the dose curve; as a rule, active = well fitted curve in the direction sought with a large enough effect in the repeat runs; inconclusive = weak or mixed curves; inactive = no such curve, though single readings can be large; an effect the other way counts as inactive or inconclusive.

How the values were obtained:
[1] = qHTS assay to identify small molecule agonists of the peroxisome proliferator-activated receptor delta (PPARd) signaling pathway - cell viability counter screen (AID 743211); also: nearly all actives have a fitted effect of over 55% in size
How it was run: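 PPARd-bla HEK293H cells (3000/well) were pre-incubated 5 h at 37 C, then exposed to compound for 17 h at 37 C. After 2 h with LiveBLAzer substrate, CellTiter-Glo was added to the same wells; luminescence read after 30 min at room temperature.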

[2] = molecular target: Peroxisome proliferator-activated receptor delta (Homo sapiens) (UniProt Q03181); test: qHTS assay to identify small molecule agonists of the peroxisome proliferator-activated receptor delta (PPARd) signaling pathway (AID 743212; calls by dose curve)
Chain of Peroxisome proliferator-activated receptor delta (Homo sapiens) (Q03181 whole entry, looked up): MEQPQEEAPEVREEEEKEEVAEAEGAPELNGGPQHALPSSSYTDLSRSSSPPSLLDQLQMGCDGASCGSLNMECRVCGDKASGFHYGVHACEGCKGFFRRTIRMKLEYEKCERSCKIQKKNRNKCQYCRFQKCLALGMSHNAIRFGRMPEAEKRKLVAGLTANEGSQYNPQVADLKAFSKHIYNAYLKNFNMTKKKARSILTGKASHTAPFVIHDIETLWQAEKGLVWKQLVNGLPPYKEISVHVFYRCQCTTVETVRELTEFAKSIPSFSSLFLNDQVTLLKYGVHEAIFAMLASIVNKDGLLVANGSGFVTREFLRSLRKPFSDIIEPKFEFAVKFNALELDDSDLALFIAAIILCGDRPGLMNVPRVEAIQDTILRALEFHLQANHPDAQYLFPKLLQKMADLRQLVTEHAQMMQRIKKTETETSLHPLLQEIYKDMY
How it was run: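 Quantitative high-throughput agonist screen in a HEK293H beta-lactamase reporter line under UAS control. Compounds in DMSO, at 37 C. Fluorescence read after 2 h with FRET substrate at room temperature.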

[3] = qHTS assay to identify small molecule antagonists of the peroxisome proliferator-activated receptor delta (PPARd) signaling pathway - cell viability counter screen (AID 743213); also: nearly all actives have a fitted effect of over 50% in size
How it was run: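 Same-well viability: cells pre-incubated 5 h, dosed with compound plus 300 nM L165041, kept 17 h at 37 C, FRET substrate 2 h RT, then CellTiter-Glo 30 min RT and luminescence.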

[4] = molecular target: Peroxisome proliferator-activated receptor delta (Homo sapiens) (UniProt Q03181); test: qHTS assay to identify small molecule antagonists of the peroxisome proliferator-activated receptor delta (PPARd) signaling pathway (AID 743215; active = well fitted inhibition curve with a large enough effect in the signal ratio in the repeat runs, not every such curve was filed as active; the % refers to the signal ratio;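 also: cells stimulated with agonist L165041 at 300 nM final during compound exposure; series mostly up to about 62 µM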)
How it was run: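 Antagonist-mode beta-lactamase reporter screen: HEK293H cells with UAS-bla under PPARd control, stimulated by 300 nM L165041 (final) alongside test compound for 17 h at 37 C, then FRET fluorescence after 2 h substrate incubation.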

[5] = molecular target: Bile acid receptor (Homo sapiens) (UniProt Q96RI1); test: qHTS assay to identify small molecule antagonists of the farnesoid-X-receptor (FXR) signaling pathway (AID 743217; active = well fitted inhibition curve with a large enough effect in the signal ratio in the repeat runs, not every such curve was filed as active; the % refers to the signal ratio)
Chain of Bile acid receptor (Homo sapiens) (Q96RI1 whole entry, looked up): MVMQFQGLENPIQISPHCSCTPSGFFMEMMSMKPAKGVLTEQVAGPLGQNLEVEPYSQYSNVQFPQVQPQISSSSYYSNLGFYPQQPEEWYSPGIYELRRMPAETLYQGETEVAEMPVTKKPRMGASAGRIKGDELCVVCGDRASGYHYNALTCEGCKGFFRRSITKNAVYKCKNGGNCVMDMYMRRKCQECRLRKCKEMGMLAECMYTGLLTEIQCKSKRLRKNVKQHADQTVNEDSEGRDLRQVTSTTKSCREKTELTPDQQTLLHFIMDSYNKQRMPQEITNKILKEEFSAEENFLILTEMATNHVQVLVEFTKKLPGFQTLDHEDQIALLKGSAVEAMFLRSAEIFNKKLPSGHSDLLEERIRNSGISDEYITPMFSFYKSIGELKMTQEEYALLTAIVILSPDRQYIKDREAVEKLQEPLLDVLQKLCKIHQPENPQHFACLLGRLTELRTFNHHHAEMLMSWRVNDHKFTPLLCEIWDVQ
How it was run: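 Beta-lactamase reporter under UAS control in HEK 293T cells; compound exposure 16 h at 37 °C in the presence of chenodeoxycholic acid (50 uM final); signal from B/G FRET substrate after 2 h at room temperature.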

[6] = molecular target: Bile acid receptor (Homo sapiens) (UniProt Q96RI1); test: qHTS assay to identify small molecule agonists of the farnesoid-X-receptor (FXR) signaling pathway (AID 743220; active = well fitted activation curve with a large enough effect in the signal ratio in the repeat runs, not every such curve was filed as active; the % refers to the signal ratio)
How it was run: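 Beta-lactamase reporter under UAS control in GeneBLAzer FXR HEK 293T cells (5000/well) measured with LiveBLAzer FRET substrate after 2 h at room temperature. Compound exposure lasted 16 h at 37C.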

[7] = molecular target: Vitamin D3 receptor (Homo sapiens) (UniProt P11473); test: qHTS assay to identify small molecule agonists of the vitamin D receptor (VDR) signaling pathway (AID 743222; calls by dose curve)
Chain of Vitamin D3 receptor (Homo sapiens) (P11473 whole entry, looked up): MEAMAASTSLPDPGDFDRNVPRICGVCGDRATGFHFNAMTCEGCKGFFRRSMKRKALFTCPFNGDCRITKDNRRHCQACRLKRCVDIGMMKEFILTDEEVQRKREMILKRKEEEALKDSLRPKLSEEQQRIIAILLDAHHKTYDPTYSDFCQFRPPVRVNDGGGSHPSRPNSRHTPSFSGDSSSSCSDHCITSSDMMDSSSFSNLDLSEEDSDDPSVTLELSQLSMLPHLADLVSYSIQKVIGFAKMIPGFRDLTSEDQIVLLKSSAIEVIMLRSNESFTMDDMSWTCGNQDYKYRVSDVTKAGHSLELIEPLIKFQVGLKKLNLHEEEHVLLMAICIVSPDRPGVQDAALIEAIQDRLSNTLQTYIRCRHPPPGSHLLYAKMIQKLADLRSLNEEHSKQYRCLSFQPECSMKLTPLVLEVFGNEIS
How it was run: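 Agonist activity measured in VDR-bla reporter cells. Exposure 16 h, 37C, 5% CO2; detection by B/G FRET substrate, 2 h RT.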

[8] = molecular target: Vitamin D3 receptor (Homo sapiens) (UniProt P11473); test: qHTS assay to identify small molecule antagonists of the vitamin D receptor (VDR) signaling pathway (AID 743223; active = well fitted inhibition curve with a large enough effect in the signal ratio in the repeat runs, not every such curve was filed as active; the % refers to the signal ratio)
How it was run: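 VDR-bla cells were treated with compound plus 3 nM final 1alpha,25-dihydroxyvitamin D3 for 16 h at 37C. Beta-lactamase reporter read by B/G FRET substrate fluorescence after 2 h at room temperature. qHTS format.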

[9] = qHTS assay to identify small molecule agonists of the vitamin D receptor (VDR) signaling pathway - cell viability counter screen (AID 743224); also: series mostly up to about 63 µM; nearly all actives have a fitted effect of over 50% in size
How it was run: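 VDR-bla cell line, quantitative HTS format; 16 h compound incubation (37C, 5% CO2); ATP-based CellTiter-Glo luminescence measured in the reporter assay wells.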

[10] = qHTS assay to identify small molecule agonists of the NFkB signaling pathway - cell viability counter screen (AID 1159515; calls by dose curve; also: series mostly up to about 61 µM; nearly all actives have a fitted effect of over 55% in size)
How it was run: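 Viability in NFkB-bla ME-180 cells was measured by CellTiter-Glo luminescence, 30 min room temperature, in wells already treated 5 hr with compounds and read for reporter FRET.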

[11] = qHTS assay to identify small molecule antagonists of the retinoid-related orphan receptor gamma (ROR-gamma) signaling pathway - cell viability counter screen (AID 1159520); also: nearly all actives have a fitted effect of over 50% in size
How it was run: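 Tet-on ROR gamma CHO cells were given compounds for 2 hr, then doxycycline hyclate at 1 uM final, and incubated 16 hr at 37 C. Viability was measured as ATP content by CellTiter-Glo luminescence.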

[12] = molecular target: Nuclear receptor ROR-gamma (Homo sapiens) (UniProt P51449); test: qHTS assay to identify small molecule antagonists of the retinoid-related orphan receptor gamma (ROR-gamma) signaling pathway (AID 1159521;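 also: CHO cells with doxycycline inducible ROR-gamma driving an RORE luciferase reporter; top concentration of the series differs between compounds; nearly all actives have a fitted effect of over 50% in size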)
How it was run: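 Tet-on ROR-gamma CHO cells with ROR response element-luciferase reporter; compounds added 2 hr before 1 uM doxycycline induction, then 16 hr at 37 C. Antagonism scored as decreased ONE-Glo luminescence.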

[13] = qHTS assay to identify small molecule agonists of the AP-1 signaling pathway - cell viability counter screen (AID 1159525; calls by dose curve; also: nearly all actives have a fitted effect of over 55% in size)
How it was run: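 AP-1-bla ME-180 cells in Opti-MEM with 0.5% dialyzed FBS, compound exposure 5 h at 37 C in 15-point titration. Viability read in the same wells as ATP content by CellTiter-Glo luminescence, normalised to tetra-n-octylammonium bromide and DMSO controls.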

[14] = qHTS assay to identify small molecule agonists of the AP-1 signaling pathway (AID 1159526; calls by dose curve)
[15] = molecular target: Retinoic acid receptor RXR-alpha (Homo sapiens) (UniProt P19793); test: qHTS assay to identify small molecule agonists of the RXR signaling pathway (AID 1159527; calls by dose curve; also: nearly all actives have a fitted effect of over 35% in size)
Chain of Retinoic acid receptor RXR-alpha (Homo sapiens) (P19793 whole entry, looked up): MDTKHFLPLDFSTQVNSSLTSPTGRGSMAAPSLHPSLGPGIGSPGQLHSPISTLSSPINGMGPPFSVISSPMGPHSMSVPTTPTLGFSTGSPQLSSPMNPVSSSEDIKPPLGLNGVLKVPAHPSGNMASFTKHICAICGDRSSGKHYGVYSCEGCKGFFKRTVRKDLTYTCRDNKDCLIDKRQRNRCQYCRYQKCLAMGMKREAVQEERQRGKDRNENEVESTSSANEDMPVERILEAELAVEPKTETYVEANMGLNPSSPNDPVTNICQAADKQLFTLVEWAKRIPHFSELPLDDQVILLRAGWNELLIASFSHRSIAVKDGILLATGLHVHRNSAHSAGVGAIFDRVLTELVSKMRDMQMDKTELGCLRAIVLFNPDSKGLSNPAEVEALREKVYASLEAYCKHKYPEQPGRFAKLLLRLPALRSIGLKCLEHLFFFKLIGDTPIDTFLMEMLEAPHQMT
How it was run: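 GeneBLAzer RXR-alpha-UAS-bla HEK 293T cells in 2% charcoal-stripped FBS medium were exposed to compounds for 16 hr at 37 C in agonist mode. Beta-lactamase reporter read as 460/530 nm FRET ratio after 2 hr substrate loading.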

[16] = qHTS assay to identify small molecule agonists of the farnesoid-X-receptor (FXR) signaling pathway - cell viability counter screen (AID 743218); also: nearly all actives have a fitted effect of over 45% in size
How it was run: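 In GeneBLAzer FXR-UAS-bla HEK 293T cells, compounds act for 16 h at 37 C. Cell viability is then scored in the reporter wells by CellTiter-Glo, 30 min at RT, luminescence.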

[17] = qHTS assay to identify small molecule antagonists of the farnesoid-X-receptor (FXR) signaling pathway - cell viability counter screen (AID 743221; active = well fitted cell-killing curve with a large enough effect in the repeat runs, not every such curve was filed as active; also: nearly all actives have a fitted effect of over 50% in size)
How it was run: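 GeneBLAzer FXR-UAS-bla HEK 293T cells, compound plus chenodeoxycholic acid (50 uM final), 16 h at 37 C. CellTiter-Glo added to the same wells after the beta-lactamase read; luminescence read after 30 min at room temperature as viability.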

[18] = qHTS assay to identify small molecule antagonists of the vitamin D receptor (VDR) signaling pathway - cell viability counter screen (AID 743225); also: nearly all actives have a fitted effect of over 50% in size
How it was run: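 VDR-UAS-bla HEK 293T cells were plated and incubated 4 h at 37C, then dosed with compound plus 3 nM (final) 1-alpha,25-dihydroxyvitamin D3 for 16 h. After the 2 h beta-lactamase read, viability in the same wells was read as CellTiter-Glo luminescence after 30 min at room temperature.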

[19] = qHTS assay to identify small molecule agonists of the endoplasmic reticulum stress response signaling pathway - cell viability counter screen (AID 1159517; calls by dose curve)
How it was run: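 Counter-screen wells were identical to the reporter wells. Cells were plated at 1,500 per well and dosed for 5 hr, then read for luminescence 30 min after CellTiter-Glo addition.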

Measured: Potency

CC(=O)OC/C=C/c1ccccc1
not listed: [16] | [17] | [18] | [19]
inactive: all other assays above

CC(=O)SCc1ccco1
not listed: [1] | [5] | [14] | [19]
inactive: all other assays above

CC(C)(Oc1ccc(Cl)cc1)C(=O)OCCCOC(=O)C(C)(C)Oc1ccc(Cl)cc1
not listed: [2] | [4] | [5] | [6] | [8] | [15] | [16] | [17]
inactive: all other assays above

CCCCC(CC)COCCCN (stereo not drawn)
not listed: [6] | [7] | [8] | [14] | [15] | [16] | [19]
inactive: all other assays above

CCCCCOC(=O)c1ccc(O)cc1
not listed: [1] | [5] | [8] | [13] | [14] | [16]
inactive: all other assays above

CC(=O)/C=C/C1C(C)=CCCC1(C)C (stereo not drawn)
not listed: [2] | [4] | [15]
inactive: all other assays above

Oc1ccc2c(c1)OCO2
not listed: [2] | [4] | [5] | [6] | [8] | [15] | [17]
inactive: all other assays above

NC(N)=N/N=C/c1c(Cl)cccc1Cl
inactive: [1] | [3] | [17] | [9] | [18] | [10] | [19] | [11] | [12]

N#Cc1c(F)cccc1F
not listed: [4] | [7] | [8] | [15]
inactive: all other assays above
